Measurements published in PubChem BioAssay (NCI).
Where “and” joins values, the source holds several entries; their conditions need not be identical. Identical values can stand only once. This is part of a sample that, as a whole, favours compounds with a hit. Of some 83,000 tested, about 20% had one in any assay.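 The test compound was applied at a single concentration to cells in 96-well plates for 48 hours, and percent growth was recorded.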 Calls of active or inactive are those of the source. The calls were made as follows: active = growth percent below 10; inactive = the rest.

Columns and labels:
Assay in all cases: NCI-60 one-dose screen, 48 h (100 = growth as untreated, 0 = no growth, -100 = all killed)
Settings in all cases: 10 µM unless noted
[1] = tested on: NCI-H23 lung
[2] = tested on: NCI-H226 lung
[3] = tested on: NCI-H322M lung
[4] = tested on: HOP-62 NSCLC
[5] = tested on: NCI-H460 lung
[6] = tested on: HOP-92 NSCLC
[7] = tested on: NCI-H522 lung
[8] = tested on: A549/ATCC NSCLC
[9] = tested on: 786-0 renal
[10] = tested on: COLO 205 colon
[11] = tested on: DU-145 prostate
[12] = tested on: K-562 leukemia
[13] = tested on: MALME-3M melanoma
[14] = tested on: MDA-MB-231 breast
[15] = tested on: RXF 393 renal
[16] = tested on: SF-268 CNS
[17] = tested on: SF-295 CNS
[18] = tested on: SF-539 CNS
[19] = tested on: UACC-257 melanoma
[20] = tested on: M14 melanoma

SMILES | growth [1] | growth [2] | growth [3] | growth [4] | growth [5] | growth [6] | growth [7] | growth [8] | growth [9] | growth [10] | growth [11] | growth [12] | growth [13] | growth [14] | growth [15] | growth [16] | growth [17] | growth [18] | growth [19] | growth [20]
CCOC(=O)C1=C(C)NC(C)=C(C(=O)OCC)C1 | 103% (inactive) and 92.2% (inactive) | 96.7% (inactive) and 96.4% (inactive) | 108% (inactive) and 102% (inactive) | 117% (inactive) and 91.3% (inactive) | 107% (inactive) and 98.2% (inactive) | 79.2% (inactive) and 89.5% (inactive) | 104% (inactive) and 106% (inactive) | 104% (inactive) and 99% (inactive) | 117% (inactive) and 87.5% (inactive) | 126% (inactive) and 96.4% (inactive) | 109% (inactive) and 110% (inactive) | 127% (inactive) and 110% (inactive) | 110% (inactive) and 99.7% (inactive) | 93.5% (inactive) and 117% (inactive) | 103% (inactive) | 104% (inactive) and 111% (inactive) | 82.6% (inactive) and 95.7% (inactive) | 90.8% (inactive) and 95.6% (inactive) | 105% (inactive) and 102% (inactive) | 162% (inactive) and 98% (inactive)
Cc1cc(NC(=O)NC(=O)c2ccccc2N(C)C)ccc1Oc1ncc(Br)cn1 | 19.3% (inactive) and 24.7% (inactive) | 55.6% (inactive) and 66.4% (inactive) | 44.4% (inactive) and 66.2% (inactive) | 37.7% (inactive) | 8.31% (active) and 10.8% (inactive) | 57.5% (inactive) | -22.2% (active) and 15.1% (inactive) | 43.9% (inactive) and 33.7% (inactive) | 27.9% (inactive) and 31.4% (inactive) | 14.2% (inactive) | -3.51% (active) and 20.7% (inactive) | 0.98% (active) and 20.3% (inactive) | 24.6% (inactive) and 55.2% (inactive) | 9.21% (active) and 34.1% (inactive) | 30.2% (inactive) and -1.61% (active) | 44.8% (inactive) and 63.6% (inactive) | 35.1% (inactive) and 36.1% (inactive) | -8.43% (active) and -14.3% (active) | 26% (inactive) and 73.5% (inactive) | 22.8% (inactive) and 17.1% (inactive)
O=[N+]([O-])c1cccc(N=Cc2ccccc2)c1 | 111% (inactive) | 99.9% (inactive) | 113% (inactive) | 105% (inactive) | 119% (inactive) | 95.7% (inactive) | 88.2% (inactive) | 99.8% (inactive) | 105% (inactive) | 118% (inactive) | 117% (inactive) | 95.8% (inactive) | 119% (inactive) | 106% (inactive) | 105% (inactive) | 105% (inactive) | 96.5% (inactive) | 99.5% (inactive) | 102% (inactive) | 106% (inactive)
COc1ccc(C(=O)C(O)c2ccc(OC)cc2)cc1 (stereo not given) | 98.4% (inactive) and 92.7% (inactive) | 92.5% (inactive) and 96.2% (inactive) | 96.6% (inactive) and 102% (inactive) | 109% (inactive) and 108% (inactive) | 104% (inactive) and 105% (inactive) | 96.2% (inactive) | 102% (inactive) | 109% (inactive) and 103% (inactive) | 103% (inactive) | 110% (inactive) and 108% (inactive) | 110% (inactive) and 103% (inactive) | 101% (inactive) and 103% (inactive) | 92.2% (inactive) and 103% (inactive) | 104% (inactive) and 112% (inactive) | 125% (inactive) and 103% (inactive) | 103% (inactive) and 101% (inactive) | 104% (inactive) and 107% (inactive) | 105% (inactive) and 103% (inactive) | 104% (inactive) and 101% (inactive) | 101% (inactive) and 99.9% (inactive)
COC(=O)c1nc(=S)[nH]c(C(=O)OC)c1C(=O)c1ccccc1 | 101% (inactive) | 90.2% (inactive) | 106% (inactive) | 113% (inactive) | 114% (inactive) | 92% (inactive) | 103% (inactive) | 112% (inactive) | 120% (inactive) | 119% (inactive) | 116% (inactive) | 111% (inactive) | 97.1% (inactive) | 93.5% (inactive) | 99.2% (inactive) | 108% (inactive) | 103% (inactive) | 87.8% (inactive) | 123% (inactive) | 113% (inactive)
O=C1c2ccccc2CN1c1ccccc1 | 94.2% (inactive) | 98.8% (inactive) | 107% (inactive) | 107% (inactive) | 103% (inactive) | 104% (inactive) | 74.7% (inactive) | 91.4% (inactive) | 94.7% (inactive) | 105% (inactive) | 115% (inactive) | 94.2% (inactive) | 118% (inactive) | 95.4% (inactive) | 105% (inactive) | 107% (inactive) | 104% (inactive) | 102% (inactive) | 103% (inactive) | 100% (inactive)
O=C(O)c1c2c(nc3ccccc13)Cc1ccccc1-2 | 96.7% (inactive) and 95.7% (inactive) | 115% (inactive) and 95% (inactive) | 119% (inactive) and 87.4% (inactive) | 118% (inactive) and 88.9% (inactive) | 105% (inactive) and 102% (inactive) | 92.3% (inactive) and 96.5% (inactive) | 113% (inactive) and 104% (inactive) | 97.9% (inactive) and 107% (inactive) | 108% (inactive) and 101% (inactive) | 109% (inactive) and 107% (inactive) | 108% (inactive) and 94.4% (inactive) | 115% (inactive) and 99.1% (inactive) | 105% (inactive) and 86.8% (inactive) | 107% (inactive) and 102% (inactive) | 182% (inactive) and 114% (inactive) | 95.4% (inactive) and 86.9% (inactive) | 104% (inactive) and 81.9% (inactive) | 116% (inactive) and 91.4% (inactive) | 85.8% (inactive) and 103% (inactive) | 91.5% (inactive) and 96% (inactive)
N#Cc1c[nH]n2ccnc12 | 99.3% (inactive) | 96% (inactive) | 98.7% (inactive) | 86% (inactive) | 119% (inactive) | 99.5% (inactive) | 87.8% (inactive) | 86.7% (inactive) | 97.3% (inactive) | 109% (inactive) | 111% (inactive) | 106% (inactive) | 106% (inactive) | 111% (inactive) | 113% (inactive) | 107% (inactive) | 99.8% (inactive) | 104% (inactive) | 97.7% (inactive) | 94.9% (inactive)
Nc1c(S(=O)(=O)O)cc(Br)c2c1C(=O)c1ccccc1C2=O | 103% (inactive) | 98.2% (inactive) and 99.6% (inactive) | 95.6% (inactive) and 106% (inactive) | 88.1% (inactive) and 111% (inactive) | 102% (inactive) and 106% (inactive) | 73.4% (inactive) | 83% (inactive) | 104% (inactive) | 106% (inactive) and 110% (inactive) | 97.5% (inactive) and 106% (inactive) | 106% (inactive) and 116% (inactive) | 101% (inactive) and 96.6% (inactive) | 97.6% (inactive) and 116% (inactive) | 115% (inactive) and 107% (inactive) | 111% (inactive) and 98.7% (inactive) | 102% (inactive) and 106% (inactive) | 104% (inactive) and 100% (inactive) | 104% (inactive) and 101% (inactive) | 83.3% (inactive) | 117% (inactive) and 110% (inactive)
COC(=O)c1nc(N)nc(C(=O)OC)c1C(=O)c1ccc(F)cc1 | 105% (inactive) | 110% (inactive) | 108% (inactive) | 113% (inactive) | 117% (inactive) | 101% (inactive) | 103% (inactive) | 114% (inactive) | 108% (inactive) | 117% (inactive) | 111% (inactive) | 109% (inactive) | 104% (inactive) | 103% (inactive) | 104% (inactive) | 103% (inactive) | 101% (inactive) | 103% (inactive) | 110% (inactive) | 108% (inactive)
CCOC(=N)c1ccc(C(=N)OCC)cc1 | 101% (inactive) | 100% (inactive) | 113% (inactive) | 84.2% (inactive) | 111% (inactive) | 93% (inactive) | 97.3% (inactive) | 99.7% (inactive) | 86.8% (inactive) | 103% (inactive) | 103% (inactive) | 98.7% (inactive) | 106% (inactive) | 96.3% (inactive) | 112% (inactive) | 98.4% (inactive) | 91.6% (inactive) | 98.1% (inactive) | 102% (inactive) | 104% (inactive)
OCCSc1ccc(Cl)cc1 | 112% (inactive) and 102% (inactive) | 116% (inactive) and 99.3% (inactive) | 114% (inactive) and 96% (inactive) | 108% (inactive) and 76.1% (inactive) | 108% (inactive) and 107% (inactive) | 101% (inactive) and 97.7% (inactive) | 101% (inactive) and 76.5% (inactive) | 104% (inactive) and 97% (inactive) | 108% (inactive) and 95.7% (inactive) | 117% (inactive) and 104% (inactive) | 125% (inactive) and 107% (inactive) | 112% (inactive) and 136% (inactive) | 117% (inactive) and 83.8% (inactive) | 115% (inactive) and 99.5% (inactive) | 114% (inactive) and 108% (inactive) | 124% (inactive) and 101% (inactive) | 94.9% (inactive) and 101% (inactive) | 108% (inactive) and 91.7% (inactive) | 114% (inactive) and 97.2% (inactive) | 107% (inactive) and 94.2% (inactive)
